An excerpt weighted towards active compounds, which were near 15% of everything screened.
DT40 TDP1 CPT: DT40-hTDP1 cell growth loss with CPT; chicken DT40 Tdp1-/-;hTDP1 cells + 20 nM CPT, ATP luminescence, 48 h; Potency, µM (titrated, usually from 46.2 µM), hits mostly inhibitors; 420,000 compounds, 12% hits; further: nearly all actives have a fitted effect of over 55% in size
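Chicken DT40 Tdp1-/- cells stably complemented with human TDP1 were seeded at 400 cells/well in medium containing 20 nM camptothecin, exposed to pin-transferred compounds, and grown at 37 °C for at least 48 hr. Viability was read as ATP luminescence.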
RORgamma inh: ROR gamma (mouse) transcription inhibition | P51450 | Drosophila S2 Gal4-RORgamma UAS-luciferase reporter, 20 h | Potency, µM (highest dose often 53.6 µM), usual class: inhibitors | 310,000 compounds, 5.4% hits; further: nearly all actives have a fitted effect of over 60% in size
Target sequence (P51450 whole entry, looked up, the tested form may be a part): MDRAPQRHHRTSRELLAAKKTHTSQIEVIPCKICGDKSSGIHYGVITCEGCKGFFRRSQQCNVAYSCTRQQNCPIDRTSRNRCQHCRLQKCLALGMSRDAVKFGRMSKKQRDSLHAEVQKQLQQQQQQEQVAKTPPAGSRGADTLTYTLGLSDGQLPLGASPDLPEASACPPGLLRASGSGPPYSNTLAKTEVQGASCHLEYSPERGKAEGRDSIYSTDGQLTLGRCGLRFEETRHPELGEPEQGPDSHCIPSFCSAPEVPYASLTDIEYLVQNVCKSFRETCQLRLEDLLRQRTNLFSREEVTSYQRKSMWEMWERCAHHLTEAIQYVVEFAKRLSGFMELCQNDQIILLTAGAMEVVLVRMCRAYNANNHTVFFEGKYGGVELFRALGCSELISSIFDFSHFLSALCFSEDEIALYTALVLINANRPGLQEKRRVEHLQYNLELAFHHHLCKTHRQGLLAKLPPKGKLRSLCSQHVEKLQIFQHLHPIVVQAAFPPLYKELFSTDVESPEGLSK
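Drosophila S2 cells stably expressing Gal4-DBD/mouse RORγ fusion under metallothionein promoter plus UAS-luciferase; compound 1 h, then 700 uM CuSO4 induction for 20 h at ambient temperature; inhibition read as reduced luminescence.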
VP16 counter: counter-screen for ROR gamma inhibitors: Gal4-VP16 reporter; Drosophila S2 Gal4-VP16 UAS-luciferase, luminescence, 20 h; Potency, µM (doses to about 53.6 µM), actives largely listed as inhibitors; 310,000 compounds, 3.5% hits;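 further: Gal4-VP16 expression switched on by copper sulfate through the metallothionein promoter; nearly all actives have a fitted effect of over 50% in size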
12-LOX inh: ALOX12 (human) lipoxygenase inhibition. purified 12hLO, xylenol orange hydroperoxide absorbance. Potency, µM (doses to about 108 µM), actives largely listed as inhibitors. 580,000 compounds, 1.1% hits
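Purified human 12hLO at 150 nM in 25 mM Hepes, 0.01% Triton X-100, pH 7.0, preincubated 15 min at room temperature with compound. Reaction started with 40 uM arachidonic acid, 30 min at room temperature. Hydroperoxide measured by Fe-xylenol orange, 573/405 nm absorbance ratio.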
ELG1 repair inh: inhibitors of ELG1-dependent DNA repair in HEK293T cells | HEK293T ELG1-luciferase reporter, luminescence, 16 h; DNA damage induced by 5-fluorouridine | Potency, µM (series often up to 46.1 µM), usual class: inhibitors | 330,000 compounds, 2.3% hits; further: nearly all actives have a fitted effect of over 55% in size
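DMSO vehicle served as the neutral condition. Each well held 2,000 cells given 5-fluorouridine plus compound; after 16 hr at 37 °C/5% CO2, ONE-Glo was added and luciferase measured 30 min later.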
DT40 TDP1 no CPT: qHTS for Inhibitors of human tyrosyl-DNA phosphodiesterase 1 (TDP1): qHTS in cells in absence of CPT | DT40 Tdp1-/- hTDP1 cells, no CPT, ATP luminescence, 48 h | Potency, µM (series often up to 46.2 µM), actives largely listed as inhibitors | 420,000 compounds, 15% hits | AID 686978, 2013; further: nearly all actives have a fitted effect of over 55% in size
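Stably hTDP1-transfected Tdp1-null chicken DT40 cells were treated with library compounds minus camptothecin and grown for at least 48 hr at 37 °C, after which cellular ATP was quantified by luminescence.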
Hits are given with their value; n = inactive; u = inconclusive; x = not tested or not shown; [ ] = remark or other dose. The call rests on the fitted dose curve; in most records, active means well fitted curve in the direction sought with a large enough effect; inconclusive means small, poorly fitted or top-dose-only effect, or another doubt; inactive means no such curve, though single readings can be large; an effect the other way counts as inactive or inconclusive.

SMILES	DT40 TDP1 CPT	RORgamma inh	VP16 counter	12-LOX inh	ELG1 repair inh	DT40 TDP1 no CPT
O=C(COc1ccccc1C(=O)NCC1CCCO1)Nc1ccc(Br)cc1 (stereo not drawn)	u	n	n	n	u	n
CS(=O)(=O)N1CCN(C2CCNCC2)C(=O)C1	x	x	x	n[6.33 µM]	x	x
CCN(CC)S(=O)(=O)c1ccc2c(c1)N(CC(=O)N1CCN(c3cccc(OC)c3)CC1)C(=O)CO2	21µM	x	x	n	x	u
Cc1cc(/C=N/NC(=O)c2ccoc2C)cc(C)c1O	n	x	x	n	x	n
CN(C)S(=O)(=O)c1cc(NC(=O)CN2CCc3sccc3C2c2ccccc2)ccc1Cl (stereo not drawn)	x	x	x	n	x	x
c1ccc2c(c1)[nH]c1c(N3CCSCC3)ncnc12	u	u	n	n	n	18µM
Cc1ccc(-n2c(-c3ccncc3)n[nH]c2=S)cc1C	n	n	n	u	n	n
CN(Cc1cccnc1)C(=O)c1c(OCC2CC2)cc(=O)n2c1CCCCC2	x	x	x	n	x	x
O=C1CN(c2nc(-c3ccsc3)nc3ccccc23)CCN1	x	x	x	n	x	x
CCOc1ccc(S(=O)(=O)Nc2ccc(O)c(Sc3ncn[nH]3)c2)cc1	u	u	3.5µM	n	u	u
Cc1cc(SCC(=O)O)c(C)cc1Br	x	x	x	n	x	x
Cc1oc(-c2ccccc2)nc1CC(=O)NC1CCN(CC(N)=O)CC1	x	x	x	n	x	x
CCCCCc1c(-c2ccccc2OC)ncn1CCc1ccccc1OC	5.2µM	x	x	n	x	5.2µM
CCOC(=O)[C@]12CCC=C1N(Cc1ccc(Cl)cc1Cl)C(=O)[C@H](CC(=O)NCCC(C)C)C2	u	x	x	u	x	21µM
Cc1ccc(-c2nc3cc(NS(=O)(=O)c4ccc(C)cc4)ccc3o2)cc1	14µM	n	n	u	n	u
CCCOc1ccc(C(=O)NC(=S)NNC(=O)c2c(-c3ccccc3)noc2C)cc1	23µM	4µM	u	n	7.3µM	u
C/C(Cl)=C\COc1cc(C)nc2c(Br)cccc12	n	n	n	n	n	29.1µM
CCCCOC(=O)c1ccc(NC(=O)COC(=O)c2ccc3nc(C)c(C)nc3c2)cc1	x	x	x	n	x	x
COc1ccc(S(=O)(=O)N2CCCCCC2)cc1N(C)S(=O)(=O)c1ccc(Cl)cc1	16µM	n	n	n	u	18µM
CCC/C(O)=C1\C(=O)CC(C)(C)CC1=Nc1ccc(OC)cc1	u	n[1.91 µM]	n	n	n	15µM
CCc1c(C)c2cc3c(c(C)c2oc1=O)OCN(CCc1ccccc1F)C3	13µM	x	x	u	x	16.4µM
CC(C)CCn1nc(C(=O)OCc2nnc(-c3ccccc3)o2)c2ccccc2c1=O	x	x	x	n	x	x
COC(=O)CC(NC(=O)Cc1cccc(OC)c1)c1cccs1 (stereo not drawn)	x	x	x	n	x	x
COc1ccc(-c2nnc(SCCC(=O)O)n2-c2ccccc2)cc1OC	n	n	n	n	n	n
CC(=O)c1ccc(NC(=O)C2CCCN2S(=O)(=O)c2ccc(C)cc2)cc1 (stereo not drawn)	u	n	n	n	n	u
SMILES	DT40 TDP1 CPT	RORgamma inh	VP16 counter	12-LOX inh	ELG1 repair inh	DT40 TDP1 no CPT
O=C(C[C@@H]1CCNC[C@@H]1Cc1cc(CC2CCCCC2)on1)N1CCC(Cc2ccccc2)CC1	x	x	x	n	x	x
COCC(=O)N[C@@H]1CN(Cc2cccc(OC)c2OC)C[C@H]1CO	x	x	x	n	x	x
CN(C)CCNS(=O)(=O)c1ccc(N2CCN(c3ccc(F)cc3)CC2)c([N+](=O)[O-])c1	13µM	n	n	n	n	13µM
Cc1ccc(CS(=O)Cc2ccc(C(=O)NC3CCCC(C)C3C)o2)cc1 (stereo not drawn)	21µM	n	n	n	n	u
Cc1cccc(NC(=S)NCc2ccccc2Cl)c1C	u	5µM	4µM	n	u	u
CCOc1ccc(CCNC(=O)c2ccc3c(=O)n4c(nc3c2)CCCCC4)cc1	u	n	n	n	16µM	u
Cc1cccc(Nc2nc(N3CCCC3)nc(N3CCCC3)n2)c1	u	n	n	u	n	n
O=C(NCC1CC1)c1ccc(N2CC3CC(C2)[C@H]2CCCC(=O)N2C3)nc1 (stereo partly drawn)	x	x	x	n	x	x
COc1ccc(Cl)cc1C(=O)N1C[C@@H](F)C[C@H]1C(=O)N1CCCCC1	x	x	x	n	x	x
C=CCNC(=O)[C@@H]1Cc2cn(Cc3nccn3C)c3cccc(c23)[C@H](CC(C)C)N1	x	x	x	n	x	x
Oc1ccccc1C1=NC(c2ccccc2)NC(c2ccccc2)C1 (stereo not drawn)	u	x	x	n	x	18µM
COCCN1CCC(N2CCN(S(=O)(=O)c3ccc(F)cc3F)CC2)C1=O (stereo not drawn)	x	x	x	n	x	x
CC(C)(C)C(=O)N1CCN(c2ccc([N+](=O)[O-])c(NCc3cccnc3)c2)CC1	4.11µM	n	n	n	u	4.11µM
Cc1onc(-c2ccccc2)c1C(=O)NC(=S)NNC(=O)c1ccc(O)cc1	u	n	n	u	n	13µM
Cc1noc(C)c1-c1cc(-c2ccccc2C(F)(F)F)cn2cncc12	x	x	x	n	x	x

Assay outcomes deposited in PubChem by National Center for Advancing Translational Sciences (NCATS).
